Test [1] deals with human MAP Kinase-Activated Protein Kinase 2 (MAPKAPK2), MAPKAPK2 (gene 9261) (UniProt P49137). Description: NVS_ENZ_hMAPKAPK2: NovaScreen (NVS) Enzymatic Assay for human MAP Kinase-Activated Protein Kinase 2 (MAPKAPK2) (AID 2283178). The gist of the method:
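Chemicals screened in duplicate at 25 uM, then to 50 uM top concentration in concentration-response, against recombinant human MAPKAPK2; substrate conversion read 1 hr post-dosing by fluorescence after electrophoretic mobility-shift separation, loss-of-signal relative to DMSO.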

Test [2] concerns the target human Matrix Metalloproteinase-2 (MMP2), MMP2 (gene 4313) (UniProt P08253). Description: NVS_ENZ_hMMP2: NovaScreen (NVS) Enzymatic Assay for human Matrix Metalloproteinase-2 (MMP2) (AID 2283184). The gist of the method:
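Compounds first screened in duplicate at a single 25 uM, with actives followed up in concentration series. Recombinant human MMP2 cleaves a fluorogenic substrate; fluorescence taken at 1 h, inhibition fitted relative to DMSO.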

For test [3], the target named is human Matrix Metalloproteinase-9 (MMP9), MMP9 (gene 4318) (UniProt P14780). Description: NVS_ENZ_hMMP9: NovaScreen (NVS) Enzymatic Assay for human Matrix Metalloproteinase-9 (MMP9) (AID 2283190).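 Further: cell-free recombinant MMP9 protease activity read by fluorescent substrate signal; active means inhibition seen as loss of fluorescence signal versus DMSO.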 How it is done:
(§1) NVS_ENZ_hMMP9 is a biochemical, single-readout assay that uses extracted gene-proteins in a cell-free assay. Measurements were taken 1 hour after chemical dosing in a 96-well plate.NVS_ENZ_hMMP9 is one of one assay component(s) measured or calculated from the NVS_ENZ_hMMP9 assay. It is designed to make measurements of enzyme activity, a form of enzyme reporter, as detected with fluorescence intensity signals by Fluorescence technology.Data from the assay component NVS_ENZ_hMMP9 was analyzed into 1 assay endpoint. This assay endpoint, NVS_ENZ_hMMP9, was analyzed in the positive analysis fitting direction relative to DMSO as the negative control and baseline of activity. Using a type of enzyme reporter, loss-of-signal activity can be used to understand changes in the enzymatic activity as they relate to the gene MMP9. Furthermore, this assay endpoint can be referred to as a primary readout, because this assay has produced multiple assay endpoints where this one serves a enzymatic activity function. To generalize the intended target to other relatable targets, this assay endpoint is annotated to the protease intended target family, where the subfamily is matrix metalloproteinase.
(§2) Binding assays used specific radioligands (tritiated, iodinated) with non-radioactive competitive displacement ligands in agonist or antagonist protocols (as indicated) and various reference compounds and inhibitors to titrate specific binding to receptors and transporters. Most enzyme assays (CYPs, kinases, phosphatases, proteases, HDACs) used recombinant protein and specific substrates (fluorescence mostly, some colorimetric and radioactive) and inhibitors, followed by a biochemical separation of substrate and product. All assays for the biochemical HTS were initially run in duplicate at a single concentration (10 uM for CYP450 assays and 25 uM for all others). […] Each assay was run with positive and negative controls, and concurrent controls on every plate. The follow-up (secondary) screen tested active chemical-pairs in concentration series, as well as a few additional assays not tested in the primary screen, some selected negative inactives, and several cases re-run in the concentration series for confirmatory purposes.

The target in test [4] is Mitogen-activated protein kinase 3 (Homo sapiens) (UniProt P27361). Description: NVS_ENZ_hMAPK3: NovaScreen (NVS) Enzymatic Assay for human Mitogen-Activated Protein Kinase 3 (MAPK 3) (AID 2283177). The gist of the method: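 Chemicals were first tested in duplicate at 25 uM, with hits re-run as concentration series (max 50 uM). Recombinant enzyme activity, measured 1 h post-dose in a cell-free format, was read by fluorescence/mobility shift relative to DMSO.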
Sequence of Mitogen-activated protein kinase 3 (Homo sapiens) (P27361 whole entry, looked up): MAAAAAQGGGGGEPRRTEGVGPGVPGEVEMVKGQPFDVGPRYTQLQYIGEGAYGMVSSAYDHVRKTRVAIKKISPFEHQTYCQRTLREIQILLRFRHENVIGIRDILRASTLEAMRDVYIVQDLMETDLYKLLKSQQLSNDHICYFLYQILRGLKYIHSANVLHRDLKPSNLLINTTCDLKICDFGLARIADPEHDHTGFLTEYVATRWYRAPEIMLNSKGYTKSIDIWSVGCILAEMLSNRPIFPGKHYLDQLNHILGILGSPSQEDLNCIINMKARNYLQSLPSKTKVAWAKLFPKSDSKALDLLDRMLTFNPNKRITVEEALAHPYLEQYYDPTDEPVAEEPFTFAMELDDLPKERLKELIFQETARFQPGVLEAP

Test [5] concerns the target human Mitogen- and Stress-activated Protein Kinase-1 (Msk1), RPS6KA5 (gene 9252) (UniProt O75582). Description: NVS_ENZ_hMsk1: NovaScreen (NVS) Enzymatic Assay for human Mitogen- and Stress-activated Protein Kinase-1 (Msk1) (AID 2283187). A digest of the protocol:
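Chemicals first run in duplicate at 25 uM, with actives followed up in singleton concentration series to 50 uM maximum. Enzyme activity came from substrate/product mobility-shift separation with fluorescence detection after 1 h incubation of the recombinant protein.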

The target of test [6] is human Matrix Metalloproteinase-3 (MMP3), MMP3 (gene 4314) (UniProt P08254). Description: NVS_ENZ_hMMP3: NovaScreen (NVS) Enzymatic Assay for human Matrix Metalloproteinase-3 (MMP3) (AID 2283185). As to the method:
as §1, with “NVS_ENZ_hMMP3” for “NVS_ENZ_hMMP9”, “plate.NVS_ENZ_hMMP3” for “plate.NVS_ENZ_hMMP9”, “NVS_ENZ_hMMP3,” for “NVS_ENZ_hMMP9,”, “MMP3.” for “MMP9.”
as §2

The target of test [7] is human Matrix Metalloproteinase-7 (MMP7), MMP7 (gene 4316) (UniProt P09237). Description: NVS_ENZ_hMMP7: NovaScreen (NVS) Enzymatic Assay for human Matrix Metalloproteinase-7 (MMP7) (AID 2283183). The gist of the method:
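Compounds first tested at 25 uM in duplicate, then at up to 50 uM in concentration series if active. Protease activity measured by fluorescence intensity 1 h after dosing, with fitting relative to DMSO.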

For test [8], the target named is Collagenase 3 (Homo sapiens) (UniProt P45452). Description: NVS_ENZ_hMMP13: NovaScreen (NVS) Enzymatic Assay for human Matrix Metalloproteinase-13 (MMP13) (AID 2283182). The gist of the method:
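Recombinant MMP13 cleaving fluorescent substrate, cell-free, measured 1 h after dosing. Primary duplicate screen at 25 uM; actives tested in concentration-response up to 50 uM; loss of signal relative to DMSO.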

Test [9] addresses human LYN Proto-Oncogene, Src family Tyrosine Kinase (LynA), LYN (gene 4067) (UniProt P07948). Description: NVS_ENZ_hLynA: NovaScreen (NVS) Enzymatic Assay for human LYN Proto-Oncogene, Src family Tyrosine Kinase (LynA) (AID 2283173). A digest of the protocol: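 Recombinant kinase with fluorescent substrate; product separated from substrate by electrophoretic mobility shift and read 1 h after dosing. Duplicate screen at 25 uM, then concentration-response up to 50 uM; activity scored as signal loss against DMSO.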

The target in test [10] is human c-Jun N-terminal Kinases (JNK2), MAPK9 (gene 5601) (UniProt P45984). Description: NVS_ENZ_hJNK2: NovaScreen (NVS) Enzymatic Assay for human c-Jun N-terminal Kinases (JNK2) (AID 2283171). A digest of the protocol: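 Chemicals first tested in duplicate at 25 uM, then in singleton concentration series up to 50 uM, against extracted JNK2 enzyme. Activity loss read by fluorescence with mobility-shift separation 1 h post-dose; DMSO baseline.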
Sequence of human c-Jun N-terminal Kinases (JNK2), MAPK9 (gene 5601) (P45984 whole entry, looked up): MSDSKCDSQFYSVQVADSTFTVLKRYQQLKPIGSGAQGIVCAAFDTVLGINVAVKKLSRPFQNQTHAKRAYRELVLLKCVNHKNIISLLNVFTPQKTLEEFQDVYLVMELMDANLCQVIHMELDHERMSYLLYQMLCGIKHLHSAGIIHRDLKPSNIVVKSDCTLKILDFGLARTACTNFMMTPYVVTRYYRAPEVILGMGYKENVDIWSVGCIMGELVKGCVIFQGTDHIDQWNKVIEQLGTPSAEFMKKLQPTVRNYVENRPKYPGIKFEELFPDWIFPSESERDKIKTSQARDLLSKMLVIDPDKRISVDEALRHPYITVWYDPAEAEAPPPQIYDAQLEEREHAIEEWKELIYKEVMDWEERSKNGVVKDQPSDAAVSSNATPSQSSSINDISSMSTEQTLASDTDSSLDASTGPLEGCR

Results filed as inconclusive are left out. The source made the active and inactive calls. How the source made its calls: active means hit-call score of the fitted dose curve at least 0.9, where 1 is the maximum; inconclusive means response in the unintended direction; inactive means score below 0.9.

Sequence of human Matrix Metalloproteinase-2 (MMP2), MMP2 (gene 4313) (P08253 whole entry, looked up): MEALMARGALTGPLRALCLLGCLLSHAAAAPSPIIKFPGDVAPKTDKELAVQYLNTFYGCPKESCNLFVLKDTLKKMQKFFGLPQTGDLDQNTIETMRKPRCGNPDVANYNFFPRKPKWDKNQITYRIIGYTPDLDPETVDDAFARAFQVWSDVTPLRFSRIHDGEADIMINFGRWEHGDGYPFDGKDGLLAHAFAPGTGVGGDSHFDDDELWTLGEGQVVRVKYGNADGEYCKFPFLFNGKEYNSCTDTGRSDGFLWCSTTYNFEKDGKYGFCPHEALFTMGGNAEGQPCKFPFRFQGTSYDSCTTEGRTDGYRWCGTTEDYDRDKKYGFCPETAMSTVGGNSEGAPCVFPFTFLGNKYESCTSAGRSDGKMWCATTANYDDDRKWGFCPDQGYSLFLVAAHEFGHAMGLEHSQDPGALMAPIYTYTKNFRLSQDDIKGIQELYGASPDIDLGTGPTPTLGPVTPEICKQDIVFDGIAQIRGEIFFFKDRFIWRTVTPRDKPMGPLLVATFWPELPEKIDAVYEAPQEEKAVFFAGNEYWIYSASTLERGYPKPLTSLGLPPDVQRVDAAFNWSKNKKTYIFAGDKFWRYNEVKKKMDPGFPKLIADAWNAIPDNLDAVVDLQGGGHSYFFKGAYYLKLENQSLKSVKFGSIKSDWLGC
Sequence of human MAP Kinase-Activated Protein Kinase 2 (MAPKAPK2), MAPKAPK2 (gene 9261) (P49137 whole entry, looked up): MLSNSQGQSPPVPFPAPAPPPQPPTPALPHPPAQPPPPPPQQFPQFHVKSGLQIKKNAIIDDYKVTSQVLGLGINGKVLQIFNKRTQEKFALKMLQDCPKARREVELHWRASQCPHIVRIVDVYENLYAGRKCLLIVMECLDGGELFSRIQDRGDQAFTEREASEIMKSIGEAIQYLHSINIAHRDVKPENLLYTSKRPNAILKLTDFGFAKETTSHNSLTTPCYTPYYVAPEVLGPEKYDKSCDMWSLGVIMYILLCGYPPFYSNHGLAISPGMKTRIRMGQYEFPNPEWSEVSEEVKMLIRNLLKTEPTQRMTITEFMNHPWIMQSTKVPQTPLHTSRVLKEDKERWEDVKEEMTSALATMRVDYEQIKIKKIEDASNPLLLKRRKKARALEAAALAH
Sequence of human Matrix Metalloproteinase-7 (MMP7), MMP7 (gene 4316) (P09237 whole entry, looked up): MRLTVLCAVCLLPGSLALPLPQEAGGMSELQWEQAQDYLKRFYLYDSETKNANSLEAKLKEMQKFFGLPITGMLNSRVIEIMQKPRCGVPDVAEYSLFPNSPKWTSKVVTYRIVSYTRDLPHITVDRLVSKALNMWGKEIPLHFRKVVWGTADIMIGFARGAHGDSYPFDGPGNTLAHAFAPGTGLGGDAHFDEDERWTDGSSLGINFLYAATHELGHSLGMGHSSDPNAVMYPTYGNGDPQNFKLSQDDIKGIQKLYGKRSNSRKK
Sequence of human Mitogen- and Stress-activated Protein Kinase-1 (Msk1), RPS6KA5 (gene 9252) (O75582 whole entry, looked up): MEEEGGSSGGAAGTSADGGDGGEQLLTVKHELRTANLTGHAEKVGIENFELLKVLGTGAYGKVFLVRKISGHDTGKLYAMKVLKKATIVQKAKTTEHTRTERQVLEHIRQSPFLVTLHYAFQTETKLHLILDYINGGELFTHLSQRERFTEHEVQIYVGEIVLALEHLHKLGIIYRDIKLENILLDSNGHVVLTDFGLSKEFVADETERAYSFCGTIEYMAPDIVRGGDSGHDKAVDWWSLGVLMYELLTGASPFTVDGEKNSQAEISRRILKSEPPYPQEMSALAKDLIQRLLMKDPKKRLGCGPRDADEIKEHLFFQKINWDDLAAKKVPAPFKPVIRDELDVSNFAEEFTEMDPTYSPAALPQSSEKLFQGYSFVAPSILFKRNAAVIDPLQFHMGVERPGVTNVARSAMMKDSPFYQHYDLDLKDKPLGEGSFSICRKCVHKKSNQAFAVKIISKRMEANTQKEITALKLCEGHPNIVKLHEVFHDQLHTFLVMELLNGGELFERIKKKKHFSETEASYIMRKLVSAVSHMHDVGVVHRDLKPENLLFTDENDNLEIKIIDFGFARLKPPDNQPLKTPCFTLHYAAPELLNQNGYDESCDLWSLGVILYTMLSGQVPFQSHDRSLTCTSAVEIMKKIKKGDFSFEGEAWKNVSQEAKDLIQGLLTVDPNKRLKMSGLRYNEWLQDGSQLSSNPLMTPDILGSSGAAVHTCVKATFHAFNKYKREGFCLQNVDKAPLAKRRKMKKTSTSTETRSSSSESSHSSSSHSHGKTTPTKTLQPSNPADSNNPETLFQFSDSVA
Sequence of human Matrix Metalloproteinase-9 (MMP9), MMP9 (gene 4318) (P14780 whole entry, looked up): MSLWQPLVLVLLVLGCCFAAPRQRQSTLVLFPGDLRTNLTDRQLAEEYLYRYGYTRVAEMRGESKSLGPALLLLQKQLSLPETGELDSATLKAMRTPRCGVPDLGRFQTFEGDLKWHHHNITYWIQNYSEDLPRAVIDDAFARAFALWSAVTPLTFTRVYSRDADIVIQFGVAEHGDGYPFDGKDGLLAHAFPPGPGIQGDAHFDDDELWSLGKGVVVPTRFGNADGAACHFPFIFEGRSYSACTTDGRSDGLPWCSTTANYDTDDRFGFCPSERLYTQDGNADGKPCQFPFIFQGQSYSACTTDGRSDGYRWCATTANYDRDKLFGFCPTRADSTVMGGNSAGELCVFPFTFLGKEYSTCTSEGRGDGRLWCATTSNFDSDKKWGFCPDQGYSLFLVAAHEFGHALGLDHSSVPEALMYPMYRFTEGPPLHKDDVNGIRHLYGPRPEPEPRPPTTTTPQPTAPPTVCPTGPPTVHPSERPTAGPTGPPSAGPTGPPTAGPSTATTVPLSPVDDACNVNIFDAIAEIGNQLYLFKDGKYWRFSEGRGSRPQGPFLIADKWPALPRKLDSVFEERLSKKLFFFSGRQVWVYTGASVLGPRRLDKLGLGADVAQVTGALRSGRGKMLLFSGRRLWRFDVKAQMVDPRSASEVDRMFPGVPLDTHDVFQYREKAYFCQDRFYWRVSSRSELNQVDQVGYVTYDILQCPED
Sequence of human Matrix Metalloproteinase-3 (MMP3), MMP3 (gene 4314) (P08254 whole entry, looked up): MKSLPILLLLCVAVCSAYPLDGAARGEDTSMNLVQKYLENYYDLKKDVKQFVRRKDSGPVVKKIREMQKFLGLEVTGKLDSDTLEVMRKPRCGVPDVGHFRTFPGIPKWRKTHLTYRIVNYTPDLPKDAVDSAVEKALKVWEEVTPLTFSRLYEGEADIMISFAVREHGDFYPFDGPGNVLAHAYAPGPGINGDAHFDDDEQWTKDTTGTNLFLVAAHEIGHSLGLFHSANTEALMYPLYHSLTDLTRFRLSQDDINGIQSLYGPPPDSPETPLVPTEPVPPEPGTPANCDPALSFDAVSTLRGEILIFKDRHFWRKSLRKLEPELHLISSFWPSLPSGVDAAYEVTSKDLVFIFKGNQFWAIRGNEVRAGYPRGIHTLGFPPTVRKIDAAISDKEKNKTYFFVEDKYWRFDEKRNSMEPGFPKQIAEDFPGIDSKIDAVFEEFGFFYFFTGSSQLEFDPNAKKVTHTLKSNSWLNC
Sequence of human LYN Proto-Oncogene, Src family Tyrosine Kinase (LynA), LYN (gene 4067) (P07948 whole entry, looked up): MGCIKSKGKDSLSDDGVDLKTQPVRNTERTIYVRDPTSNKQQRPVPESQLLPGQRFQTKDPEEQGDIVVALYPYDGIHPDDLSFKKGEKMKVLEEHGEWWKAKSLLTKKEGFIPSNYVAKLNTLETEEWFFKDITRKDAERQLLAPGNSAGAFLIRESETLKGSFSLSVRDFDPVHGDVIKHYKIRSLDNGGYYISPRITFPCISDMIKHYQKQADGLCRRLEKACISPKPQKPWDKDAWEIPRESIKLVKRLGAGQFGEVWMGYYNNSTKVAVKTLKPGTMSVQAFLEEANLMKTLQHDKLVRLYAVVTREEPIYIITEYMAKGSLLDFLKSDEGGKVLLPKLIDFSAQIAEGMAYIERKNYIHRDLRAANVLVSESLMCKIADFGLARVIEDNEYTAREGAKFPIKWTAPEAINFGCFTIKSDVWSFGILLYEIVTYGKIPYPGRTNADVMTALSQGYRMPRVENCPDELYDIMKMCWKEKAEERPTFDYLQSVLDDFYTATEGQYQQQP

`OC(CCl)CCl`: the result in test [1] was inactive. `CC(=O)c1ccccc1`: in test [2], the AC50 is 26.7 µM (active). Consider `S=P(N1CC1)(N1CC1)N1CC1`, for which, in test [3], the AC50 is 5.18 µM (active). For the molecule `CCCCCCCC/C=C\CCCCCCCC(=O)OC[C@@H](O)[C@H]1OC[C@H](O)[C@H]1O`, the molecule was classed as inactive in test [4] and in [5].

Regarding `CCCCOC(=O)c1ccccc1`, the result in [6] was inactive. `Cc1ccc(S(=O)(=O)NC(=O)NN2CCCCCC2)cc1`: the call in test [7] was inactive.

Consider `c1ccc2ncccc2c1`, for which, in test [1], the outcome was inactive. `O=S(=O)(O)c1ccc(N=Nc2c(O)ccc3cc(S(=O)(=O)O)ccc23)cc1`: the AC50 in [8] was 14.8 µM (active); in [2], 4.96 µM (active); in test [6], 19.4 µM (active). Regarding `O=c1[nH]cnc2c1ncn2[C@H]1CC[C@@H](CO)O1`, the call in test [4] and in test [5] was inactive.

As to `c1ccc2cc3ccccc3cc2c1`, in test [1], the call was inactive.

In the case of `O=C(NO)C1(NS(=O)(=O)c2ccc(Oc3ccc(F)cc3)cc2)CCOCC1`, the molecule was classed as inactive in [9] and in test [1]. The concentration at half-maximal activity (AC50) in test [8] was 0.00244 µM (active); in test [7], 14.7 µM (active); in test [6] it was 1.92 µM (active); in [3], 0.00916 µM (active).

As to `Cn1c(=O)c2[nH]cnc2n(C)c1=O`, the call in test [1] and in test [5] was inactive. For the molecule `O=C(O)c1ccc2c(c1)nc(C(=O)NC1CCN(C3CC3)CC1)n2Cc1cc(-c2ccc(Cl)s2)on1`, the result in test [4] was inactive. As for `CCCCN1C(=O)[C@@H]([C@H](O)C2CCCCC2)NC(=O)C12CCN(Cc1ccc(Oc3ccc(C(=O)O)cc3)cc1)CC2`, the call in test [3] was inactive. In the case of `COc1cc2c(c(OC)c1OC)-c1ccc(OC)c(=O)cc1[C@@H](NC(C)=O)CC2`, in [8], the AC50 is 25.7 µM (active). Further, the outcome in test [6] was inactive. With `NNC(=O)c1ccncc1`, the call in [1] was inactive. As for `CC(C)C(=O)Nc1ccc([N+](=O)[O-])c(C(F)(F)F)c1`, the result in test [7] was inactive. Further, the AC50 in [2] is 12.7 µM (active). In the case of `CCCCC(CC)C(=O)OCCOCCOCCOC(=O)C(CC)CCCC` (stereo not given), the outcome in [1] was inactive. With `Cc1ncc([C@@H](CCCCCCc2ccc3c(n2)NCCC3)CC(=O)O)cn1`, the molecule was classed as inactive in test [1] and in test [5]. In the case of `Cc1nc(-c2ccccn2)ncc1C(=O)Nn1cc(C)c2cc(F)ccc21`, the outcome in test [5] was inactive. With `CCCC(CCC)C(=O)O`, the result in test [10], in test [4] and in test [5] was inactive.

As for `Cc1cccc(O)c1C`, in test [3], the AC50 was 5.08 µM (active). On to `OC[C@H]1O[C@@](CO)(O[C@H]2O[C@H](CO)[C@@H](O)[C@H](O)[C@H]2O)[C@@H](O)[C@@H]1O`, for which, in test [2], the outcome was inactive. Turning to `c1ccc2c(c1)-c1cccc3c1c-2cc1ccccc13`, in test [1], the molecule was called inactive. With `CC[C@H](C)C(=O)O[C@H]1C[C@H](O)C=C2C=C[C@H](C)[C@H](CC[C@@H](O)C[C@@H](O)CC(=O)O)[C@H]21`, the molecule was called inactive in [4], in test [7], in [2] and in [3]. As to `COCc1nnc(-c2ccc[n+]([O-])c2)n1-c1c(Cl)c(Cl)cc2[nH]c(=O)c(=O)[nH]c12`, the figures for the half-maximal activity concentration (AC50) in [8] and in test [2] were 21.5 µM (active) and 7.26 µM (active), respectively.

The values are drawn from PubChem BioAssay (EPA / NIEHS).
